From PubChem BioAssay AID743279 (National Center for Advancing Translational Sciences (NCATS), 2014)
Among all 360,000 compounds or so, about 17,000 (4.7%) were called active. Roughly 5% stayed inconclusive and do not appear here. The full list was thinned out, with actives kept by preference. Values without a mark were called inactive. Rule as the data show it: active = activity change below about -50%; inconclusive = mostly about -30% to -49%; inactive = weaker than that.
% is scaled to controls: 0 for no effect and ±100 for the full control effect.

Experiment: qHTS for Inhibitors of Inflammasome Signaling: IL-1-beta AlphaLISA Primary Screen
Conditions: THP-1 LPS/ATP IL-1B secretion, 16 h; at 57.5 µM, stronger effect = lower value
How it was run: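 THP-1 cells pretreated 1 hr with compounds (up to 57.5 uM final), then stimulated with LPS (250 ng/mL final) plus ATP (1.25 mM final); secreted IL-1B measured by AlphaLISA after 16 hr, decreased signal indicating inhibition.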
Molecule CCc1ccc(C(=O)N2CCN(S(=O)(=O)c3sc(C(=O)O)c(C)c3C(=O)O)CC2)cc1 has an activity change of 20.6%.
With Cc1cc(C)nc(S/C=C/C(=O)c2ccccc2)n1 the activity change was -104% (active).
Molecule O=C(Nc1ccc2c(c1)[C@@H]1C[C@@H](CC(=O)N3CCCCC3)O[C@@H](CO)[C@@H]1O2)NC1CCCCC1 has an activity change of 7.94%.
For C/C(=N\NC(=O)Cc1ccc(Cl)cc1)c1ccccn1, the activity change was -103% (active).
For O=C(CN1CCN(C(=O)c2ccco2)CC1)Nc1ccc2c(c1)OCO2, the activity change was 21.4%.
Work on CC(=O)Nc1ccc(Nc2cc(C)nc(Nc3ccc(NC(C)=O)cc3)n2)cc1 yielded an activity change of 0.0358%.
Cc1ccccc1NC(=O)Cn1cc(C(=O)C2CC2)c2ccccc21 showed an activity change of 16.9%.
Cc1cccc(C(=O)N2CCN(S(=O)(=O)N3CCCCC3)CC2)c1 gave an activity change of 0%.
With O=C1c2ccccc2-c2ccccc2NC1O (configuration not stated) the activity change was 7.09%.
With O=c1[nH]c(N2CCN(Cc3ccc4c(c3)OCO4)CC2)nc2c1CCCC2 the activity change was 4.34%.
For COc1cc(/C=C(\C#N)c2nc3ccccc3[nH]2)ccc1O, the activity change was -65.7% (active).
With CCS(=O)(=O)N1CCN(C(=O)c2cccs2)CC1 the activity change was 38.7%.
For Cc1ccc(C(C(=O)NCC2CCCO2)N(C(=O)c2snc(C(N)=O)c2N)c2ccc(C(C)C)cc2)o1 (configuration not stated), the activity change was -54.6% (active).
With Cc1ccc2cccc([N+](=O)[O-])c2n1 the activity change was 15%.
With O=C(NCc1ccc(F)cc1)c1cc(C2CCCCN2C(=O)c2ccccn2)on1 (configuration not stated) the activity change was 42.4%.
With CCN(CC)C(=O)N1CCN(C(=O)c2ccc(C)cn2)CC1 the activity change was 13.6%.
Work on COc1ccc(CC2(CO)CCN(Cc3cnn(C)c3)CC2)cc1 yielded an activity change of 12.5%.
O=C(NCc1ccco1)c1cccc(-c2ccc3nncn3c2)c1 gave an activity change of 0%.
In the case of COc1ccc(-c2nnc(SCC(=O)c3ccco3)n2-c2ccccc2)cc1, the activity change was -3.17%.
O=C(NNc1nc(N2CCCC2)nc(N2CCCC2)n1)c1ccccc1 gave an activity change of -0.122%.
COc1ccc(-c2cc(NC(C)=O)c3ncc(-c4cc(OC)c(OC)c(OC)c4)n3c2)cn1 showed an activity change of 41.4%.
Molecule CCOC(=O)Cc1csc(SCC(=O)Nc2ccc(C)cc2F)n1 has an activity change of 21%.
Molecule CC(=O)Nc1c2c(nn1-c1ccc(C)cc1C)CS(=O)C2 (configuration not stated) has an activity change of 13.7%.
C=CC[C@@H](Cc1ccc(F)cc1)C(=O)OC[C@H]1CCCN1C(=O)[C@H](CC=C)CC(=O)N(CCO)Cc1ccccc1 gave an activity change of -21.2%.
O=C(COC(=O)Cn1cnc2ccccc2c1=O)NCc1ccccc1Cl gave an activity change of 12.2%.
With COc1ccc(/C=C/C(=O)c2cc(Br)ccc(=O)c2O)cc1 the activity change was -2.15%.
In the case of O=c1c2c(-c3ccccc3)ccnc2[nH]n1-c1ccccc1, the activity change was -16.4%.
Cc1cc2nc(-c3ccc(Cl)cc3)c(Cc3cccc(F)c3)n2c(C)c1Br showed an activity change of 0%.
With CC1CCN(c2nc3c(c(=O)[nH]c(=O)n3C)n2CCCc2ccccc2)CC1 the activity change was 14.1%.
For CCOCCCN(C)C1CCN(C(=O)c2oc3ccccc3c2NC(=O)Cc2cccc([N+](=O)[O-])c2)CC1, the activity change was -15.5%.
CCOC(=O)c1ccccc1NC(=O)COC(=O)CCC(=O)N1CCOCC1 gave an activity change of -2.88%.
Molecule O=C(Cc1ccc(F)cc1)N1CCN=C1SCc1cccc([N+](=O)[O-])c1 has an activity change of 26.2%.
In the case of CCOC(=O)c1cc2cc3ccccc3cc2oc1=O, the activity change was -12.5%.
With CCCCOC(=O)NCN1C(=O)C2C3C=CC(C3)C2C1=O (configuration not stated) the activity change was 26.4%.
With COc1ccc(C(CNC(=O)CSc2ccccc2)N2CCOCC2)cc1 (configuration not stated) the activity change was 0%.
In the case of Cn1nc(-c2ccccc2)c2cc([N+](=O)[O-])ccc21, the activity change was -13.7%.
Molecule COc1ccc(C(CNC(=O)c2cccc(S(=O)(=O)Nc3ccc(Br)cc3)c2)N(C)C)cc1 (configuration not stated) has an activity change of -12.1%.
With CSCCC(NS(=O)(=O)c1ccc(C)cc1)C(=O)NCCc1c[nH]c2ccccc12 (configuration not stated) the activity change was -1.87%.
CCc1ccc(-c2nn(-c3ccccc3C)cc2C(=O)N2CCN(C3CCS(=O)(=O)C3)CC2)cc1 (configuration not stated) showed an activity change of 16.7%.
With CC(=O)Nc1ccc(S(=O)(=O)Nc2ccc(N3CCCCC3)cc2)cc1 the activity change was 0%.
For Cc1ccc(C(=O)/C=C/c2c(C)nn(-c3ccccc3)c2Cl)cc1, the activity change was -95% (active).
For Cc1cc(N2CCOCC2)nc2ccc(NC(=S)N3CCN(Cc4ccccc4)CC3)cc12, the activity change was -70.6% (active).
With COc1ccc(-n2ncc3c2CC(C)(C)CC3NC(=O)CCc2c(C)noc2C)cc1 (configuration not stated) the activity change was “inactive”.
In the case of CCOC(=O)c1sc(NC(=O)CCN2CCOCC2)c(C(=O)OCC)c1C, the activity change was 0%.
In the case of O=C(NCCc1ccccc1)/C(=C\c1ccc([N+](=O)[O-])cc1)NC(=O)c1ccccc1, the activity change was 4.21%.
Work on CCCCn1c(N)c(N(CCOC)C(=O)c2sc3ccccc3c2Cl)c(=O)[nH]c1=O yielded an activity change of -21.6%.
O=C(CSc1ccccc1)Nc1ccc(C(=O)Nc2cccc(O)c2)cc1 showed an activity change of 3.28%.
For CN1CCN(c2ccc(NC(=O)c3ccc4c(c3)OCCO4)cc2Cl)CC1, the activity change was -72.6% (active).
COCCSc1nnc(NC(=O)CCS(=O)(=O)Cc2ccccc2)s1 showed an activity change of 1.75%.
CC(C)C[C@H](NC(=O)N1CC(=O)Nc2ccccc21)C(=O)N[C@H](Cc1ccccc1)C(=O)O gave an activity change of 4.57%.
With Cc1ccc(S(=O)(=O)N2CCC(=O)N([C@H](COCc3ccccc3)Cc3ccccc3)CC2)cc1 the activity change was 13.2%.
Work on O=C(NC1CCCCCC1)C1CCN(C(=O)c2ccc(Cl)cc2)CC1 yielded an activity change of 9.37%.
For Cc1[nH]c2ccccc2c1C(=O)COC(=O)c1c(-c2ccccc2)noc1C, the activity change was -59.9% (active).
Cc1cn([C@H]2C[C@H](O)[C@@H](CNC(=O)[C@H](N)Cc3cccnc3)O2)c(=O)[nH]c1=O showed an activity change of 11.3%.
With COc1ccc(N2CCN(C3CCCCC3NS(=O)(=O)c3ccccc3)CC2)cc1 (configuration not stated) the activity change was -0.438%.
In the case of Clc1ccc(-c2cc(C3CCNCC3)[nH]n2)c(Cl)c1, the activity change was -79.9% (active).
With COc1ccccc1N1CCN(/N=C/c2ccc(O)cc2O)CC1 the activity change was -21.9%.
In the case of CC1(C)C2CCC1(C)C(OC(=O)c1ccc(O)cc1)C2 (configuration not stated), the activity change was 9.54%.
With CN(CC(=O)Nc1ccc(Cl)cc1)C(=O)CNC(=O)c1ccc2ccccc2c1 the activity change was -102% (active).
For O=C(O)CSc1nccn1-c1cccc(Cl)c1, the activity change was 14.2%.
For CCCc1c(-c2ccccc2F)ncn1Cc1ccccc1OC, the activity change was -24.5%.
In the case of COc1cccc(CN(C)CC(O)COC(c2ccccc2)c2ccccc2C)c1 (configuration not stated), the activity change was -77% (active).
Cc1cc(NC(=O)c2cc3ccccc3o2)no1 gave an activity change of 45.3%.
For COc1ccc(Nc2nc(NCc3ccco3)nc(N/N=C/c3ccccc3Cl)n2)cc1, the activity change was -12.1%.
Work on CN=C1SC(C(=O)O)CC(=O)N1C (configuration not stated) yielded an activity change of 0.415%.
In the case of OC(COc1ccc2c(c1)CCC2)CN1CCN(c2cccc(Cl)c2)CC1 (configuration not stated), the activity change was -64.8% (active).
Work on Cn1c(=O)n(C)c2cc(/C=N/NC(=O)c3cccc(Br)c3)ccc21 yielded an activity change of -10.6%.
With CC(c1ccccn1)N(CCN(C)C)C(=S)Nc1ccccc1F (configuration not stated) the activity change was 0%.
For C=CCn1c(COc2ccc(F)cc2)nnc1SCC(=O)Nc1cccc(S(N)(=O)=O)c1, the activity change was -56.5% (active).
CCOc1ccc(NC(=O)c2ccccc2NS(C)(=O)=O)cc1 gave an activity change of -7.57%.
In the case of CCOC(=O)C1=C(c2ccc(OC)cc2)C(=O)c2ccccc2C1=O, the activity change was -99% (active).
With CC(C)c1ccc(S(=O)(=O)N2CCN(C(=O)c3ccc(N4CCCC4)c([N+](=O)[O-])c3)CC2)cc1 the activity change was -52% (active).
With COc1ccc(C(=O)N2CCCCC2c2cc(C(=O)Nc3ccccc3)no2)cc1 (configuration not stated) the activity change was -3.11%.
For Cc1ccc(S(=O)(=O)N(CC(=O)Nc2cccnc2)c2ccc(Br)cc2)cc1, the activity change was -14.5%.
OC[C@@H]1CN(Cc2ccncc2)C[C@H](n2cnc3c(N4CCN(c5ccccc5)CC4)ncnc32)O1 gave an activity change of 3.63%.
For COc1cnn(-c2ccc([N+](=O)[O-])cc2)c(=O)c1Cl, the activity change was -16.9%.
In the case of CCN(CC)S(=O)(=O)c1ccc(N2CCCC2)c(NC(=O)c2ccc([N+](=O)[O-])o2)c1, the activity change was -86.5% (active).
In the case of COc1ccc(-n2c(C)cc(C(=O)CN3C(=O)NC4(CCc5ccccc54)C3=O)c2C)cc1 (configuration not stated), the activity change was -85.6% (active).
O=C(CSc1ncn[nH]1)Nc1nc2c(F)c(F)c(F)cc2s1 gave an activity change of -7.33%.
For COc1ccc(OC)c(NC(=O)c2cc(-c3cc(F)ccc3OCC3CCCO3)n[nH]2)c1 (configuration not stated), the activity change was 0%.
Work on CC1(Oc2cccc(F)c2)CCN(Cc2ccccc2OC(F)F)C1 (configuration not stated) yielded an activity change of 29.5%.
In the case of CC(CN1CCCCC1)c1ccccc1 (configuration not stated), the activity change was 11.2%.
Molecule CCC(C)C1(C2CCCC2)NC(=O)NC1=O (configuration not stated) has an activity change of -5.19%.
Cc1c(NC(=O)CSc2nnnn2-c2ccc(C(=O)O)cc2)c(=O)n(-c2ccccc2)n1C gave an activity change of 22.1%.
In the case of Cc1nn(Cc2ccc(Cl)cc2)c(Cl)c1/C=N/NC(=O)CNc1ccccc1F, the activity change was -13.7%.
S=C(NC1CCCCC1)NN1CCOCC1 showed an activity change of 31.1%.
Work on Nc1nc2c(ncn2[C@@H]2O[C@H](CNS(=O)(=O)N3CCc4ccccc4C3)[C@@H](O)[C@H]2O)c(=O)[nH]1 yielded an activity change of 0.653%.
